Results filed as inconclusive are left out. The source made the active and inactive calls. The calls were made as follows: active = hit-call score of the fitted dose curve at least 0.9, where 1 is the maximum; inactive = score below 0.9.
Target: human BTK TK Kinase, BTK (gene 695) (UniProt Q06187)
Assay: ERF_TW_ENZ_hBTK: Eurofins (ERF) Enzymatic Radiometric [10 uM ATP] LeadHunter Assay for human BTK TK Kinase
Procedure: ERF_TW_ENZ_hBTK is a biochemical, single-readout assay that uses extracted gene-proteins in a cell-free assay. Measurements were taken 0.5 hour after chemical dosing in a 96-well plate. See BTK Human TK Kinase Enzymatic Radiometric Assay [10 uM ATP], Panlabs.ERF_TW_ENZ_hBTK is an assay component calculated from the ERF_TW_ENZ_hBTK assay. It is designed to measure enzyme activity using a type of enzyme reporter as detected by scintillation counting with radiometry technology.Data from the assay component ERF_TW_ENZ_hBTK was analyzed at the assay endpoint, ERF_TW_ENZ_hBTK, in the positive analysis fitting direction relative to DMSO as the negative control and baseline of activity. Using a type of enzyme reporter, loss-of-signal activity can be used to understand changes in enzymatic activity as they relate to gene BTK. To generalize the intended target to other relatable targets, this assay endpoint is annotated to the kinase intended target family, where the subfamily is tyrosine kinase (tk).
Human recombinant protein kinase BTK expressed in insect Sf21 cells is used. Test compound and/or vehicle is preincubated with 200 ng/ml enzymedouble dagger in modified HEPES buffer pH 7.4 for 15 minutes at 37C. […] An aliquot is removed and counted to determine the amount of [32P]Poly(Glu:Tyr) formed. […]

human BTK TK Kinase, BTK (gene 695), sequence (Q06187 whole entry, looked up): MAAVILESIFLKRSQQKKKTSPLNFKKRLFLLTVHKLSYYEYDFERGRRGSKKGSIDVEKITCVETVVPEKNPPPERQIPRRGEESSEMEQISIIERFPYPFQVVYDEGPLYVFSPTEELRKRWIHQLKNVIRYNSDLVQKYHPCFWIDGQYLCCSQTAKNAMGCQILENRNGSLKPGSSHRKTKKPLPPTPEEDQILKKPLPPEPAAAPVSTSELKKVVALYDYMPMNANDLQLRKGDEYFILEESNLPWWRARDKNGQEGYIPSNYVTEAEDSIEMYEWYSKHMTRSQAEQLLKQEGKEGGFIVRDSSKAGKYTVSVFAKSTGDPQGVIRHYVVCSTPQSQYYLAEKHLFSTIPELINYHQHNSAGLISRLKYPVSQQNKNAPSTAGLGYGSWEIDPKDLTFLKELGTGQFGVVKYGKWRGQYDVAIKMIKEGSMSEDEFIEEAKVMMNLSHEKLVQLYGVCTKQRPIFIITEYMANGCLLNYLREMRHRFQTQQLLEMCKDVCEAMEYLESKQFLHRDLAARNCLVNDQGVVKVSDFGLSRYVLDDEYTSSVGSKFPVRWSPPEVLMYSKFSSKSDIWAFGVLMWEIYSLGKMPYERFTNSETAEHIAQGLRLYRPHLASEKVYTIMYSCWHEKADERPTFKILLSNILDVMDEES

Compound | AC50
O=C(/C=C/c1ccc(O)cc1)CC(=O)/C=C/c1ccc(O)cc1 | 6.13 µM (active)

— PubChem BioAssay AID2284063 (EPA ToxCast)
